HP1b chromo inh – HTS for Inhibitors of HP1-beta Chromodomain Interactions with Methylated Histone Tails. Chromobox protein homolog 1 (Homo sapiens), P83916. Potency, µM (series often up to 114 µM), hits mostly inhibitors. AlphaScreen HP1-beta / biotin-H3K9me3 peptide binding. AID 540317, 2011. hit rate 0.56% among 390,000; note: nearly all actives have a fitted effect of over 70% in size
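Compound inhibition of the preformed complex between 50 nM HP1-beta and 50 nM biotinylated H3K9me3 peptide was read by AlphaScreen. Buffer was PBS pH 7.4 with 0.01% Tween-20. Incubations ran 30 min at room temperature, with 10 ug/mL donor/acceptor beads.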
BAZ2B block – qHTS Assay for Inhibitors of BAZ2B | Potency, µM (highest dose often 114 µM), actives largely listed as inhibitors | AlphaScreen BAZ2B-H3K14Ac peptide displacement | Bromodomain adjacent to zinc finger domain protein 2B (Homo sapiens), Q9UIF8 | AID 504333, 2011 | hit rate 4.4% among 360,000; note: nearly all actives have a fitted effect of over 60% in size
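AlphaScreen luminescence quantifies BAZ2B engagement of H3K14Ac peptide; the protein and biotinylated peptide are both at 50 nM final, buffer PBS pH 7.4 with 0.01% Tween-20, all steps at room temperature.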
Six1-Eya2 blk – qHTS Assay for Inhibitors of the Six1/Eya2 Interaction; AlphaScreen GST-Six1/His-Eya2 binding, biochemical; hits give low values; hit rate 0.56% among 360,000; activity change, % (concentration not given with the values); Homeobox protein SIX1 (Homo sapiens) + Protein phosphatase EYA2 (Homo sapiens), …; in the data active = activity change below about -65%; inconclusive = mostly about -30% to -63%
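Compounds are tested against tagged Six1 and Eya2 proteins bridged by glutathione donor and nickel acceptor beads; after a one-hour incubation at 37 °C without light, AlphaScreen emission is recorded.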
CtBP-E1A inh – qHTS Assay for Inhibitors of the CtBP/E1A Interaction; AlphaScreen GST-E1A/His-CtBP binding, 1536-well; hits give low values; activity change, % (concentration not given with the values); hit rate 0.49% among 340,000; in the data active = activity change below about -65%; inconclusive = mostly about -30% to -63%
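Protein mix (5X: 125 nM each GST-E1A, His-CtBP) was incubated with pinned compound 2 h at 37 deg C in dark, in 50 mM Tris pH 8.0 buffer with 300 mM NaCl. Glutathione donor and nickel acceptor beads followed; AlphaScreen signal read after 1 h.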
G9a block – qHTS Assay for Inhibitors of Histone Lysine Methyltransferase G9a. Potency, µM (series often up to 102 µM), hits mostly inhibitors. Histone-lysine N-methyltransferase EHMT2 (Homo sapiens), Q96KQ7. G9a H3K9 monomethylation, AlphaScreen, 2 h. hit rate 8.8% among 350,000; note: nearly all actives have a fitted effect of over 75% in size
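Methyltransferase reactions run at room temperature for 2 h (20 nM enzyme, 500 nM biotin-H3K9 peptide, 20 uM SAM) after a 15 min compound preincubation; product detected by AlphaScreen beads and anti-H3K9me1 antibody.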
JMJD2A Tudor inh – qHTS Assay for Inhibitors of JMJD2A-Tudor Domain. Lysine-specific demethylase 4A (Homo sapiens), O75164. AlphaScreen JMJD2A-Tudor / H3K4me3 peptide binding. Potency, µM (series often up to 114 µM), actives largely listed as inhibitors. hit rate 4.4% among 390,000; note: nearly all actives have a fitted effect of over 50% in size
Target sequence (O75164 whole entry, looked up, the tested form may be a part): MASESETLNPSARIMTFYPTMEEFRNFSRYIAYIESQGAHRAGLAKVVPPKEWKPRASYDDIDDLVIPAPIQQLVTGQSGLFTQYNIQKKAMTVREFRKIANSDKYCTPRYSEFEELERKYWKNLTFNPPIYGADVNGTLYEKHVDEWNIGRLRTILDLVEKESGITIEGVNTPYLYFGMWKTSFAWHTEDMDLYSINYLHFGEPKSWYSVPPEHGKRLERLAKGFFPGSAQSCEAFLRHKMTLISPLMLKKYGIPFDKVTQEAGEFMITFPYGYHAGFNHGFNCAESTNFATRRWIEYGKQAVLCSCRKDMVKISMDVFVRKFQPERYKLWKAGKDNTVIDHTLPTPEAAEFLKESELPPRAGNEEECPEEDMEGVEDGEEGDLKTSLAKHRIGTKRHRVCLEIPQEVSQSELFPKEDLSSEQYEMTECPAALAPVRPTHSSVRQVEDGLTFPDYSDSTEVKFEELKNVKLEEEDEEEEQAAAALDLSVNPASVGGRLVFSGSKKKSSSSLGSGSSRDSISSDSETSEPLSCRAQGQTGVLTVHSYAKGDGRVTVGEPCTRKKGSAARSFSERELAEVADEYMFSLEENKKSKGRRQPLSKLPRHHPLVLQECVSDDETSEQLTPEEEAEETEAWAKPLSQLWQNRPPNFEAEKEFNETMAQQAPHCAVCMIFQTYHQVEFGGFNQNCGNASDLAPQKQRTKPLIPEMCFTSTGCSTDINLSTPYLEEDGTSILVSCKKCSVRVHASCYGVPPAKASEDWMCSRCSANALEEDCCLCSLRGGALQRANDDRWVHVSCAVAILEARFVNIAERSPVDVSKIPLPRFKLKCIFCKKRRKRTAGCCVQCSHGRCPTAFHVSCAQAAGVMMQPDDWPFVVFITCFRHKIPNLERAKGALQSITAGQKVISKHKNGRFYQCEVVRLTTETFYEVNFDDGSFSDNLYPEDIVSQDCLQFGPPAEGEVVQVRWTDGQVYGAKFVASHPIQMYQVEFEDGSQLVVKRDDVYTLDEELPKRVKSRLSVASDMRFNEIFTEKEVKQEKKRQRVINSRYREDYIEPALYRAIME
Each line names hits and unclear results; the compound was inactive in the other large screens; ! = a repeat was not active. Compounds with a hit are over-represented: about 10% of the library has one in this group of screens. Unless noted, calls come from the whole dose curve; as a rule, active = well fitted inhibition curve with a large enough effect; inconclusive = small, poorly fitted or top-dose-only effect; inactive = no such curve, though single readings can be large or run the other way.

COc1cccc(NC(=O)CCC2CCN(C(=O)c3cncs3)CC2)c1	G9a block 39.8µM
COc1ccc(CNCc2ccc(C)cc2)c(OC)c1	HP1b chromo inh inconclusive, BAZ2B block 56µM, G9a block 35µM, JMJD2A Tudor inh 3.2µM
COc1cccc(C(=O)Nc2ccccc2C(=O)OCc2cc(=O)n3c4c(sc3n2)CCCC4)c1	none (no result: Six1-Eya2 blk, CtBP-E1A inh)
Cc1ccc(S(=O)(=O)N2CCCCC2C(=O)Nc2ccc(N(C)C)cc2)cc1 (stereo not given)	HP1b chromo inh inconclusive, Six1-Eya2 blk inconclusive, JMJD2A Tudor inh 50µM (no result: BAZ2B block, G9a block)
COc1ccc(NC(=O)N2CCc3ccccc3C2)cc1	none
Cc1cnc(NC(=O)CCNC(=O)c2ccccc2Cl)s1	none
COc1ccc(Br)cc1C1NC(c2ccc3c(c2)OCO3)=CC(c2cc(Cl)ccc2O)N1 (stereo not given)	JMJD2A Tudor inh 89µM (no result: BAZ2B block, Six1-Eya2 blk, CtBP-E1A inh, G9a block)
COc1ccccc1/C=N/NC(=O)CSc1cc(C)nc2ccccc12	none (no result: G9a block)
c1coc(Cn2c(SCc3nc4ccccc4[nH]3)nnc2-c2cccs2)c1	G9a block 50.1µM
CCCN1C(=O)/C(=C/c2c(N3CCNC(=O)C3CC(=O)OCC)nc3c(C)cccn3c2=O)SC1=S (stereo not given)	BAZ2B block inconclusive, G9a block inconclusive
CCOc1ccccc1-n1c(SC(C)C(=O)NCC2CCCO2)nc2ccccc2c1=O (stereo not given)	none
COC(=O)c1ccc(-n2c(CCC(=O)O)ccc2-c2ccc(C)cc2)cc1	BAZ2B block 44.7µM, G9a block 14.1µM!, JMJD2A Tudor inh inconclusive
COc1cc(C(=O)Nc2nnc(C(C)(C)C)s2)c([N+](=O)[O-])cc1OC	HP1b chromo inh inconclusive, G9a block 10µM
CCCCn1c(=N)n(CCCOc2ccc(F)cc2)c2ccccc21	none (no result: Six1-Eya2 blk, CtBP-E1A inh)
CCOc1ccc(NC(=O)Cn2c(=O)n(-c3cccc(Cl)c3)c(=O)c3c2c2cc(C)ccc2n3C)cc1	none (no result: Six1-Eya2 blk, CtBP-E1A inh)
COc1ccc(Nc2cc(C(=O)NCc3ccccc3)c3ccccc3n2)c(OC)c1	JMJD2A Tudor inh inconclusive (no result: BAZ2B block, Six1-Eya2 blk, CtBP-E1A inh)
Cc1noc(C)c1S(=O)(=O)Nc1ccc2c(c1)C(=O)N([C@H](C)CO)C[C@H](C)[C@@H](CN(C)S(=O)(=O)c1ccc(F)cc1)O2	none (no result: BAZ2B block, G9a block)
C#CCOCCOCCOCCNc1nc(N2CCN(C(=O)[C@H](CCCCN)n3cc(CN)nn3)CC2)nc(N2CCN(C(=O)[C@H](CCC(=O)O)n3cc([C@@H](N)[C@H](C)CC)nn3)CC2)n1	JMJD2A Tudor inh 56µM (no result: BAZ2B block, G9a block)
COc1ccc(N2CCN(Cc3nc4c(c(=O)[nH]c(=O)n4C)n3CC(C)C)CC2)cc1	G9a block 25µM (no result: Six1-Eya2 blk, CtBP-E1A inh)
CC(=O)c1cccc(NC(=O)CCCOc2ccc(C)cc2)c1	none
CCOC(=O)c1c(N)sc2c1CCSC2	BAZ2B block inconclusive, G9a block 50µM
COc1ccc(-c2noc3c2-c2nc(-c4c(F)cccc4F)sc2CC3)cc1	G9a block 32µM
C#CCOCCOCCOCCNc1nc(N2CCN(C(=O)[C@H](CO)n3cc([C@@H](N)C(C)C)nn3)CC2)nc(N2CCN(C(=O)[C@H](CCC(=O)O)n3cc([C@@H](N)CCCCN)nn3)CC2)n1	JMJD2A Tudor inh inconclusive (no result: BAZ2B block, G9a block)
COc1ccc2oc(C(=O)Nc3ccccc3N3CCOCC3)c(C)c2c1	G9a block 45µM
COC(=O)c1cc(C(C)=O)n2ccccc12	BAZ2B block 50µM
O=S(=O)(c1cccc(F)c1)N1CCN(c2nc(-c3cccs3)nc3ccccc23)CC1	none (no result: BAZ2B block, Six1-Eya2 blk, CtBP-E1A inh, G9a block)
